Measurements: PubChem BioAssay AID1159580 (chemical genetic matrix, 2015)
The whole screen tested about 5,500 compounds, of which about 2,000 (36%) were called active. Not shown: some 18% with an inconclusive outcome. No stated cut-off is given here; in the data, active means normalized growth mostly below about 0.91 (no sharp cut-off); inconclusive means no clear call, values can overlap the other calls; inactive means mostly above about 0.92. Some of the results follow.

Test: chemical genetic growth profiling, strain panel (AID 1159580);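 further: tested at 20 µM; growth read once vehicle control cultures reached saturation at 30 °C; 1 = growth at the plate median or of vehicle wells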
Conditions: growth OD
[1] = S. cerevisiae deletion strains, locus YDR150W, strain NUM1, stronger effect = lower value
[2] = S. cerevisiae deletion strains, locus YPL055C, strain LGE1, stronger effect = lower value
[3] = S. cerevisiae deletion strains, locus YPL241C, strain CIN2, stronger effect = lower value

Measured: normalized growth

CSC(N)=NCCC[C@H](N)C(=O)O
inactive: S. cerevisiae deletion strains, locus YAL040C, strain CLN3, stronger effect = lower value 1.1 | S. cerevisiae deletion strains, locus YCL061C, strain MRC1 (second series), stronger effect = lower value 1.01 | [1] 1.02 | S. cerevisiae deletion strains, locus YDR363W, strain ESC2, stronger effect = lower value 0.997 | S. cerevisiae deletion strains, locus YER002W, strain NOP16, stronger effect = lower value 1.02 | S. cerevisiae deletion strains, locus YMR307W, strain GAS1, stronger effect = lower value 1 | S. cerevisiae deletion strains, locus YNL175C, strain NOP13, stronger effect = lower value 1.01 | S. cerevisiae deletion strains, locus YNL197C, strain WHI3, stronger effect = lower value 1 | S. cerevisiae deletion strains, locus YNL224C, strain SQS1, stronger effect = lower value 1 | S. cerevisiae deletion strains, locus YOR083W, strain WHI5 (second series), stronger effect = lower value 1 | [2] 1 | [3] 1.01

COc1ccc(OC)c(S(=O)(=O)N2CCc3cc(OC)c(OC)cc3C2C)c1 (stereo unspecified)
inactive: S. cerevisiae deletion strains, locus YAL013W, strain DEP1, stronger effect = lower value 1 | S. cerevisiae deletion strains, locus YBR229C, strain ROT2, stronger effect = lower value 0.998 | S. cerevisiae deletion strains, locus YCL061C, strain MRC1, stronger effect = lower value 0.994 | S. cerevisiae deletion strains, locus YDL101C, strain DUN1, stronger effect = lower value 0.972 | S. cerevisiae deletion strains, locus YDL134C, strain PPH21, stronger effect = lower value 0.992 | [1] 0.909 | S. cerevisiae deletion strains, locus YEL061C, strain CIN8, stronger effect = lower value 0.998 | S. cerevisiae deletion strains, locus YGR078C, strain PAC10, stronger effect = lower value 0.99 | S. cerevisiae deletion strains, locus YHR030C, strain SLT2, stronger effect = lower value 0.996 | S. cerevisiae deletion strains, locus YHR087W, strain rtc3, stronger effect = lower value 1.03 | S. cerevisiae deletion strains, locus YJL187C, strain SWE1, stronger effect = lower value 1.01 | S. cerevisiae deletion strains, locus YJR043C, strain POL32, stronger effect = lower value 0.973 | S. cerevisiae deletion strains, locus YJR075W, strain HOC1, stronger effect = lower value 0.999 | S. cerevisiae deletion strains, locus YKL190W, strain CNB1, stronger effect = lower value 0.984 | S. cerevisiae deletion strains, locus YLR039C, strain RIC1, stronger effect = lower value 0.948 | S. cerevisiae deletion strains, locus YLR058C, strain SHM2 (second series), stronger effect = lower value 1.02 | S. cerevisiae deletion strains, locus YLR085C, strain ARP6, stronger effect = lower value 1.02 | S. cerevisiae deletion strains, locus YLR262C, strain YPT6, stronger effect = lower value 1.02 | S. cerevisiae deletion strains, locus YML094W, strain GIM5, stronger effect = lower value 1.03 | S. cerevisiae deletion strains, locus YMR219W, strain ESC1, stronger effect = lower value 1 | S. cerevisiae deletion strains, locus YMR263W, strain SAP30, stronger effect = lower value 1.01 | S. cerevisiae deletion strains, locus YNL153C, strain GIM3, stronger effect = lower value 0.994 | S. cerevisiae deletion strains, locus YNL298W, strain CLA4 (second series), stronger effect = lower value 0.993 | S. cerevisiae deletion strains, locus YNL322C, strain KRE1, stronger effect = lower value 1 | S. cerevisiae deletion strains, locus YNR030W, strain Alg12, stronger effect = lower value 1 | [2] 1.02 | [3] 0.996 | S. cerevisiae deletion strains, locus YPR135W, strain CTF4, stronger effect = lower value 0.947 | S. cerevisiae strains, strain wild type, stronger effect = lower value 0.972
